IDE exosite inh: exo-site inhibitors of human insulin-degrading enzyme. purified IDE, FL-6b probe fluorescence polarization; active compounds read low. AID 1259349. P14735. z-score at 20 µM. 6.3% of 17,000 active;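 active = z-score of -3 or lower, meaning strong loss of probe binding signal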;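 also: His-tagged human IDE residues 42-1019 made in E. coli with 30 nM FL-6b probe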
Numbers stand for hits; ! = not confirmed by another sample. This is one part of a sample in which hits are shown more often than they occur.

Results for COCC#Cc1ccc([C@H]2[C@H]3CN(C(=O)Nc4ccccc4F)CC(=O)N3[C@H]2CO)cc1 ?
IDE exosite inh: inactive

Results for C[C@@H]1CCn2cc(nn2)COC[C@H](C)NC1=O ?
IDE exosite inh: inactive

Results for Cc1cccc(-c2ccc([C@@H]3[C@H](CO)N4C(=O)CN(C(=O)c5ccccc5)C[C@@H]34)cc2)c1 ?
IDE exosite inh: -4.6

Results for CCCN1C[C@@H](C)[C@@H](OC)CN(C)C(=O)c2cc(NC(=O)Nc3cccc(F)c3)ccc2OC[C@H]1C ?
IDE exosite inh: inactive

How did C[C@@H](O)C#Cc1ccc([C@H]2[C@@H](CO)N3CCCCN(C(=O)c4cccc(F)c4)C[C@H]23)cc1 do in these assays?
IDE exosite inh: inactive

Results for COCCNC(=O)C[C@H]1CC[C@H]2[C@@H](COC[C@H](O)CN2C(=O)c2cc(Cl)cc(Cl)c2)O1 ?
IDE exosite inh: inactive

What do the screens show for `O=C(c1ccc2c(c1)OCO2)N1C[C@@H]2N[C@H](C1)C2c1ccc(/C=C/c2ccccc2)cc1` (stereo not given in full)?
IDE exosite inh: inactive

Results for OC[C@H]1[C@@H](c2ccc(-c3ccccc3F)cc2)[C@H]2CN(Cc3ccncc3)CCCCN21 ?
IDE exosite inh: inactive

What do the screens show for `Cc1cccc(-c2ccc([C@H]3[C@H](CO)N4C(=O)CN(C(=O)c5ccccc5)C[C@@H]34)cc2)c1`?
IDE exosite inh: -7.4

How did Cc1ccc(-c2ccc([C@H]3[C@@H](CO)N4CCCCN(C(=O)c5ccc(F)cc5)C[C@@H]34)cc2)cc1 do in these assays?
IDE exosite inh: inactive

Results for O=C(Cc1ccccn1)N1CC(=O)N2[C@H](CO)[C@H](c3ccc(C#CC4CC4)cc3)[C@H]2C1 ?
IDE exosite inh: inactive

Results for COc1ccccc1NC(=O)N1CCCCN2[C@H](CO)[C@H](c3ccc(C#CC4CCCC4)cc3)[C@H]2C1 ?
IDE exosite inh: inactive

Results for O=C(c1ccc(F)cc1)N1CCCCN2[C@@H](CO)[C@@H](c3ccc(C#CC4(O)CCCC4)cc3)[C@@H]2C1 ?
IDE exosite inh: inactive

How did O=C(Nc1cccc(F)c1)N1CCCCN2[C@H](CO)[C@H](c3ccc(-c4ccccc4F)cc3)[C@@H]2C1 do in these assays?
IDE exosite inh: inactive

What do the screens show for `CS(=O)(=O)N1CC(=O)N2[C@H](C1)[C@@H](c1ccc(C#CCc3ccccc3)cc1)[C@@H]2CO`?
IDE exosite inh: -3.25

How did O=C(NC1CCCCC1)N1CC(=O)N2[C@H](CO)[C@H](c3ccc(-c4cccc(F)c4)cc3)[C@@H]2C1 do in these assays?
IDE exosite inh: inactive

How did O=C(c1ccc2c(c1)OCO2)N1CC(=O)N2[C@H](CO)[C@@H](c3ccc(C#Cc4ccccc4)cc3)[C@H]2C1 do in these assays?
IDE exosite inh: inactive

How did CN1C(=O)c2cc(NC(=O)c3cnccn3)ccc2OC[C@H]2O[C@@H](CC(=O)N[C@H]3CCN(Cc4ccccc4)C3)CC[C@H]21 do in these assays?
IDE exosite inh: inactive

How did O=C(NC1CCCC1)N1CC(=O)N2[C@H](CO)[C@H](c3ccc(-c4cccnc4)cc3)[C@@H]2C1 do in these assays?
IDE exosite inh: -3.37

Results for C/C=C/c1ccc([C@H]2[C@@H](CO)N(C(=O)CN(C)C)[C@H]2CNC(=O)CC)cc1 ?
IDE exosite inh: inactive

What do the screens show for `CN(C)C(=O)[C@@H]1[C@@H](CO)[C@@H]2Cn3c(cccc3=O)[C@H]1N2CC1CCOCC1`?
IDE exosite inh: inactive

Results for CCCN1C[C@H](C)[C@H](OC)CN(C)C(=O)c2cc(NC(=O)Nc3cccc(F)c3)ccc2OC[C@H]1C ?
IDE exosite inh: inactive

How did COc1ccc(C#Cc2ccc([C@H]3[C@H](CO)N4CCCCN(C(=O)Nc5ccccc5F)C[C@@H]34)cc2)cc1 do in these assays?
IDE exosite inh: inactive

What do the screens show for `CN(C)C(=O)c1ccc(-c2ccc(C3[C@@H]4CN(S(=O)(=O)Cc5ccccc5)C[C@H]3N4)cc2)cc1` (stereo not given in full)?
IDE exosite inh: -4.2

Results for COc1cccc(NC(=O)Nc2ccc3c(c2)C(=O)N(C)C[C@H](OC)[C@@H](C)CN[C@H](C)CO3)c1 ?
IDE exosite inh: inactive

How did Cc1noc(C)c1NC(=O)N[C@@H]1C=C[C@H](CC(=O)Nc2ccc(-c3ccccc3)cc2)O[C@@H]1CO do in these assays?
IDE exosite inh: inactive

How did O=C(C1CCOCC1)N1C[C@@H]2N[C@H](C1)C2c1ccc(/C=C/c2ccccc2)cc1 (stereo not given in full) do in these assays?
IDE exosite inh: -7.6!

How did CC(C)(C)[S@@](=O)N1Cc2cc(C(=O)NCCN3CCCC3)nc(-c3cccc(-c4ccc(C#N)cc4)c3)c2[C@H]1CCO do in these assays?
IDE exosite inh: inactive

Results for COc1cccc(NC(=O)N2CC(=O)N3[C@H](C2)[C@@H](c2ccc(Br)cc2)[C@@H]3CO)c1 ?
IDE exosite inh: -3.24

Results for N#C[C@H]1[C@H](c2ccccc2)[C@@H](CO)N1S(=O)(=O)c1ccc(F)cc1 ?
IDE exosite inh: inactive

How did COc1ccccc1CNC(=O)C[C@H]1C=C[C@H](NC(=O)CC2CC2)[C@@H](CO)O1 do in these assays?
IDE exosite inh: inactive

Results for N#C[C@H]1[C@H](c2ccc(-c3cncnc3)cc2)[C@@H](CO)N1C(=O)Cc1ccccc1 ?
IDE exosite inh: inactive

What do the screens show for `CN1C(=O)c2cc(NC(=O)c3ccc4c(c3)OCO4)ccc2OC[C@@H]2O[C@@H](CC(=O)O)CC[C@@H]21`?
IDE exosite inh: inactive

How did CS(=O)(=O)Nc1ccc2c(c1)[C@@H]1C[C@H](CC(=O)NCCc3ccccc3)O[C@@H](CO)[C@@H]1O2 do in these assays?
IDE exosite inh: inactive

How did N#C[C@@H]1[C@@H](c2ccc(C#CC3CC3)cc2)[C@@H](CO)N1S(=O)(=O)Cc1ccccc1 do in these assays?
IDE exosite inh: inactive

What do the screens show for `O=S(=O)(c1ccccc1)N1CCCCN2[C@H](CO)[C@H](c3ccc(-c4ccccc4)cc3)[C@@H]2C1`?
IDE exosite inh: inactive

What do the screens show for `OC[C@H]1[C@@H](c2ccc(Br)cc2)[C@H]2CN(Cc3cncnc3)CCCCN21`?
IDE exosite inh: inactive

Results for OC[C@@H]1[C@@H](c2ccc(-c3cccc(F)c3)cc2)[C@@H]2CN(Cc3cncnc3)CCCCN12 ?
IDE exosite inh: inactive

How did CS(=O)(=O)N1[C@H](CO)[C@H](c2ccc(-c3ccccc3F)cc2)[C@@H]1C#N do in these assays?
IDE exosite inh: inactive

Results for COc1cc(CN2C[C@@H]3N[C@H](C2)C3c2ccc(-c3cncnc3)cc2)cc(OC)c1 (stereo not given in full) ?
IDE exosite inh: inactive

How did CN(C)CC(=O)N1CCCCN2[C@H](C1)[C@@H](c1ccc(/C=C/c3ccccc3)cc1)[C@@H]2CO do in these assays?
IDE exosite inh: -5.9

How did CN1CCCCN2[C@H](CO)[C@@H](c3ccc(C#Cc4ccccc4F)cc3)[C@@H]2C1 do in these assays?
IDE exosite inh: -8.62

Results for C[C@@H]1CN([C@H](C)CO)C(=O)c2cc(-c3ccc(F)cc3)cnc2O[C@@H]1CN(C)S(C)(=O)=O ?
IDE exosite inh: inactive

What do the screens show for `O=C(Nc1cccc(F)c1)N1CCCCN2[C@@H](CO)[C@@H](c3ccc(-c4ccccc4F)cc3)[C@@H]2C1`?
IDE exosite inh: inactive

How did O=C(c1cccc(F)c1)N1CCCCN2[C@@H](CO)[C@H](c3ccc(-c4ccccc4)cc3)[C@@H]2C1 do in these assays?
IDE exosite inh: inactive

What do the screens show for `O=C(C1CCCCC1)N1CC(=O)N2[C@H](C1)[C@@H](c1ccc(C#CCc3ccccc3)cc1)[C@@H]2CO`?
IDE exosite inh: inactive
